# POLK inh – qHTS for Inhibitors of Polymerase Kappa. purified Pol kappa, fluorescent DNA synthesis assay, 10 min. Potency, µM (series often up to 107 µM), without a hit: at the highest dose activity, negative = inhibition, actives largely listed as inhibitors. 0.53% of 400,000 active; further: on the % scale 0 is the no-effect control and ±100 the full control effect
# Target sequence (Q9UBT6 whole entry, looked up): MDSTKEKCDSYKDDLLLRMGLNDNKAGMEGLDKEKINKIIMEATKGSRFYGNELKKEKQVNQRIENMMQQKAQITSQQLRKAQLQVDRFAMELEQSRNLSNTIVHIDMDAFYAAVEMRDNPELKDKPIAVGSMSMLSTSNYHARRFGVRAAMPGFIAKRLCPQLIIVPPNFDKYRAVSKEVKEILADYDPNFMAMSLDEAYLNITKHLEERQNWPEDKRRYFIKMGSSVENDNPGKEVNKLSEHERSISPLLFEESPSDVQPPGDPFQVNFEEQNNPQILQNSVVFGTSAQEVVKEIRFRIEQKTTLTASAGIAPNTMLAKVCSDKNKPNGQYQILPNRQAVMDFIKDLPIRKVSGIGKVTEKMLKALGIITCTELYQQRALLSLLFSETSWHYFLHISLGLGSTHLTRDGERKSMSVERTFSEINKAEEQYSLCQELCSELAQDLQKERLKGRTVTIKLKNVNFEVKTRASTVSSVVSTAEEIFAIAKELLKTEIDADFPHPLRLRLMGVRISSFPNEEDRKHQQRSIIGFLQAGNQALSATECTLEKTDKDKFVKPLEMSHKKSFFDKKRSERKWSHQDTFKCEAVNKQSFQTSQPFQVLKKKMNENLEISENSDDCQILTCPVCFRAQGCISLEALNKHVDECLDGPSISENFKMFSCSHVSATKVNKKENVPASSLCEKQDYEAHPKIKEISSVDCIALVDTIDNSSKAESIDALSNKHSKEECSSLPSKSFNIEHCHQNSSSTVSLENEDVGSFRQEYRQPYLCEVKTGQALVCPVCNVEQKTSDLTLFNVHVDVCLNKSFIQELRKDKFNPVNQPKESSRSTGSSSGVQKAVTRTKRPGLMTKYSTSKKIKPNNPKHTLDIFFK
#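 Inhibition of 10 nM Pol kappa is measured by a fluorescent read-out at 0 and 10 min following addition of 50 nM substrate (final), with a 15-min room-temperature compound preincubation.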
# Pol iota inh – qHTS for Inhibitors of Polymerase Iota; DNA polymerase iota (Homo sapiens), Q9UNA4; Pol iota fluorescent replication assay, 10 min; Potency, µM (series often up to 115 µM), inactives show at the top dose activity, negative = inhibition, hits mostly inhibitors; 1% of 390,000 active; AID 588590, 2011
#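 Fluorescent replication assay read twice, at 0 min and 10 min after adding 50 nM (final) substrate. Enzyme (10 nM) and compounds were first incubated 15 min at room temperature; enzyme-free buffer wells were negative controls.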
# WRN inhibitor – qHTS for Inhibitors of WRN Helicase | WRN helicase unwinding, fluorescent forked duplex, kinetic | AID 651768, 2012 | 0.46% of 360,000 active | Bifunctional 3'-5' exonuclease/ATP-dependent helicase WRN (Homo sapiens), Q14191 | Potency, µM (doses to about 114 µM), for inactives: at the top dose activity change, negative = inhibition, hits mostly inhibitors; further: on the % scale 0 is the no-effect control and ±100 the full control effect; nearly all actives have a fitted effect of over 55% in size
#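 Kinetic red-fluorescence monitoring (525/598 nm) tracks WRN helicase activity after 100 nM fluorophore-quencher forked duplex and 2 mM ATP are added to 20 nM enzyme pretreated 15 min at room temperature with compound.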
# FEN1 inhibitor – qHTS Assay for the Inhibitors of Human Flap endonuclease 1 (FEN1); P39748; Recombinant FEN1 flap cleavage, fluorescence, 15 min; Potency, µM (doses to about 114 µM), for the others: at the highest dose activity change, negative = inhibition, usual class: inhibitors; 0.35% of 390,000 active; further: on the % scale 0 is the no-effect control and ±100 the full control effect; nearly all actives have a fitted effect of over 65% in size
#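 Concentration–response screening of FEN1 (10 nM): 15 min compound preincubation at room temperature, reaction started with 50 nM substrate and read at 0 and 15 min. Corrected, normalized data were fitted by a four-parameter Hill equation.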
# POLH inh – qHTS for Inhibitors of Polymerase Eta; AID 588591, 2011; Potency, µM (highest dose often 114 µM), for the others: at the top dose activity change, negative = inhibition, most hits filed as inhibitors; recombinant Pol eta, fluorescent DNA replication assay; DNA polymerase eta (Homo sapiens), Q9Y253; 1.2% of 390,000 active; further: on the % scale 0 is the no-effect control and ±100 the full control effect
#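 Pol eta (10 nM) was preincubated with compounds for 15 min at room temperature, after which fluorescent replication substrate (50 nM final) was added to start the reaction. Fluorescence was read kinetically at 0 and 10 min.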
# Pol beta inh – qHTS Assay for Inhibitors of DNA Polymerase Beta. P06746. Pol beta primer extension/strand displacement, fluorescence kinetic. Potency, µM (top dose mostly 114 µM), for inactives: at the top dose activity change, negative = inhibition, hits mostly inhibitors. 1.3% of 340,000 active; further: on the % scale 0 is the no-effect control and ±100 the full control effect
#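 Preincubation: enzyme (10 nM) with compound, 15 min, RT. Reaction: substrate added to 50 nM final. Reads: 0 and 10 min. Analysis: normalized, Hill fit.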
# * = called active by the depositor; u = inconclusive; x = not tested or not shown; [ ] = dose if it differs, or a comment. Sampled rows, rich in hits. Any-hit rate of the full collection: about 2.4%. The call rests on the fitted dose curve; in most records, active means well fitted curve in the direction sought with a large enough effect; inconclusive means small, poorly fitted or top-dose-only effect, or another doubt; inactive means no such curve, though single readings can be large; an effect the other way counts as inactive or inconclusive. Potency means the concentration at half of the fitted maximal effect.
SMILES,POLK inh,Pol iota inh,WRN inhibitor,FEN1 inhibitor,POLH inh,Pol beta inh
CC1CCCCN1C(=O)CSc1nc2ccccc2nc1Cc1ccc(Cl)cc1 (stereo not given),-15%[60.1 µM],4%,x,-17%,-25%,-17%
COc1ccc(CCNC(=O)CCCCn2c(=O)c3ccccc3n(Cc3ccc(Cl)cc3)c2=O)cc1OC,1%,-16%,x,-11%,-1%,-1%
COc1ccccc1-c1ccc2ncnc(NCCNC(C)=O)c2c1,0%[60.1 µM],x,x,x,x,x
COc1ccc(C(=O)c2sc(Nc3ccccc3)nc2N)cc1OC,-9%,u,-8%,-13%,-8%,1%
CCOc1ccc(Oc2ccccc2NS(=O)(=O)c2ccc(CCC(=O)O)cc2)cc1,-12%,16%,0%[11.6 µM],-4%,35µM*,x
O=C(O)Cc1ccc(C(=O)CSc2ccccc2)s1,u,25µM*,u,-32%,20µM*,16µM*
CN(C)c1ccc(CCC2C=Cc3ccccc32)cc1 (stereo not given),-4%,2%,x,11%,x,x
Cc1cc(Cl)ccc1NC(=O)C1CCN(c2nnc(-n3c(C)ccc3C)s2)CC1,-11%,19%,x,9%,x,-9%
O=C(/C=C/c1ccccc1)NCc1ccco1,-6%,30%,-4%,-5%,-12%,-2%
COc1ccc(C(NC(=O)/C=C/c2ccco2)c2ccc(OC)cc2)cc1,-7%,u,-17%,5%,u,16µM*
C#CCOCCOCCOCCNc1nc(N2CCOCC2)nc(N2CCN(C(=O)CCCCCCCCCCNC(=O)[C@@H](CCSC)n3cc(CCO)nn3)CC2)n1,-4%,u,-7%,9%,-11%,x
CCN1CC2=C(OC(N)=C(C#N)C2c2cccs2)/C(=C\c2cccs2)C1 (stereo not given),-24%,40µM*,-10%[11.6 µM],-16%,-27%,7%
O=c1/c(=C/c2ccco2)sc2nc(-c3ccccc3Br)nn12,79µM*,u,u,10%,16µM*,35µM*
CCOC(=O)c1ccc(-c2ccc(/C=N/NC(=O)Cc3nnc(N)s3)o2)cc1,-1%,142%,-9%,5%,0%,-18%
O=C(O)c1cc(-n2cccc2)ccc1N1CCOCC1,u,-28%[58.9 µM],3%[11.6 µM],-3%,50µM*,0%
C(=C\c1c[nH]c2ccccc12)/c1ccc2ccccc2n1,-16%,10%,x,-24%,x,x
CC(C)=CCC/C(C)=C/CC/C(C)=C/CSc1ccccc1C(=O)O,x,25µM*,x,x,32µM*,u
CCc1ccc(CNC(=O)c2cnc3sc4cc(OC)ccc4n3c2=O)cc1,2%,12%,x,21%,2%,-11%
COc1ccc([C@]23Cc4cc(OC)c(OC)cc4C(O2)C2=C(CC4(CCCCC4)OC2=O)O3)cc1,x,x,x,x,x,19%[22.9 µM]
O=C(O)c1cc(-c2ccco2)nc2ccccc12,28µM*,13µM*,u,40µM*,7.1µM*,18µM*
c1ccc2c(c1)nc1n2CCS1,89µM*,-4%,-13%,-2%,-16%,-6%
O=C(CSc1nc2nc(-c3cccs3)cc(C(F)(F)F)c2c(=O)[nH]1)Nc1ccc(F)c(F)c1,u,u,u,u,32µM*,28µM*
COc1cccc(/C=N/Nc2nnc(C)n2N)c1OCc1ccccc1Cl,-6%,20µM*,-18%,-24%,-7%,-2%[57.1 µM]
COc1ccc(-n2nc(C(=O)Nc3ccc(Cl)cn3)c3c4ccccc4n(C)c3c2=O)cc1Cl,6%,u,x,-13%,-12%,29%
COC(=O)C(C)Sc1n[nH]c(=S)s1 (stereo not given),9%,13%,-1%,9%,-20%,16%
SMILES,POLK inh,Pol iota inh,WRN inhibitor,FEN1 inhibitor,POLH inh,Pol beta inh
O=C(CSc1n[nH]c(-c2ccccc2Cl)n1)N1CCN(c2ccc(F)cc2)CC1,-4%[60.1 µM],-25%,x,-11%,-3%,-4%
O=C(CSc1nnc2ccccn12)Nc1ccccc1Cl,-17%,16%,-6%,-9%,-7%,x
N#Cc1cccc(NC(=O)CSc2sc3c(O)cc(=O)[nH]c3c2C#N)c1,u,u,u,u,50µM*,u
CC[C@H](NC(=O)[C@H](CCCN=C(N)N)NC(=O)[C@H](Cc1c[nH]c2ccccc12)NC(=O)[C@@H](N)CS)C(=O)N[C@@H](CCCN=C(N)N)C(=O)N[C@@H](Cc1ccc(O)cc1)C(N)=O,6%[60.1 µM],x,x,x,x,x
COc1cc(/C=C2/SC(=O)NC2=O)ccc1Oc1ccc([N+](=O)[O-])cc1[N+](=O)[O-],0%,u,-6%[11.6 µM],u,50µM*,71%
COc1ccc(S(=O)(=O)/N=C2/NC(=O)/C(=C\c3ccco3)S2)cc1,u,u,-27%[57.1 µM],2%,18µM*,25µM*
O=C(/C=C/c1ccco1)Nc1nc(-c2ccccn2)cs1,32µM*,u,u,18µM*,u,25µM*
Cc1cc(C(=O)COC(=O)c2cc(Cl)ccc2N)c(C)n1Cc1ccco1,-41%,u,-27%,-11%,-16%,40µM*
COC(=O)c1ccccc1NC(=O)/C=C/c1ccco1,0%,u,-22%,-16%,18µM*,-26%
CN1CCN(c2ncc3c(n2)CCN(Cc2ccccc2Cl)C3)CC1,-10%[60.1 µM],24%,x,-9%,-6%,2%
O=C(CNC(=O)c1cccc(-n2cccc2)c1)Nc1ccccc1Br,x,x,-23%,x,32µM*,x
COc1ccc(OC)c(NC(=O)c2csnn2)c1,-14%,38%,x,13%,-25%,u
C[C@@H]1OC(OC2CC[C@@]3(C)C(CC[C@@]4(C)C3CC=C3C5CC(C)(C)CC[C@]5(C(=O)OC5OCC(O)[C@@H](O)[C@@H]5OC5O[C@@H](C)[C@H](O[C@H]6OC(CO)C(O)C(O)C6O)C(O)C5O)C(O)C[C@@]34C)C2(C)C)C(O)C(O)[C@H]1OC1OCC(O)C(O)[C@H]1O (stereo not given in full),25µM*,x,x,x,x,x
CN1CCN(S(=O)(=O)c2cccc(C(=O)Nc3cc(C(N)=O)cc(C(N)=O)c3)c2)CC1,-10%,u,-22%,-1%,0%,u
O=C(c1cccc(C(=O)N2CCN(c3ncccn3)CC2)c1)N1CCN(c2ncccn2)CC1,3%,18%,2%,-9%,-14%,-11%
O=C(Nc1ccccc1C(=O)OCc1cc(=O)n2ccsc2n1)c1ccccc1Cl,-9%[60.1 µM],0%,x,0%,6%,23%
Cc1cc(C)cc(NC(=O)c2oc3ccc4c(c3c2C)C(=O)CC(C)(C)O4)c1,0%,17%,x,4%,-15%,-8%
N=C1/C(=C\c2ccc(-c3cccc(Cl)c3)o2)C(=O)N=C2SC=C(c3ccccc3)N12,u,u,u,-2%,79µM*,10µM*

# Screening data deposited in PubChem by National Center for Advancing Translational Sciences (NCATS).
